These results are taken from PubChem BioAssay (NCI).

Assay [1] can be described thus: NCI Yeast Anticancer Drug Screen. Data for the rad50 strain (AID 155).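 Also: 0% = growth of vehicle-only cultures of the same strain.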 The note with it: S. cerevisiae rad50 strain growth inhibition; at 50.0 µM; hits give high values. The method in brief:
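Vehicle-treated cultures provide the reference for the growth inhibition reported for compound-exposed, repair-deficient yeast.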

A short description of assay [2]: NCI Yeast Anticancer Drug Screen. Data for the mec2-1 strain (AID 157). The settings on record: S. cerevisiae mec2-1 strain, at 50.0 µM, hits give high values. The method in brief:
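Cells of the genetically defined mec2-1 yeast strain are incubated with test compound. Inhibition of growth is calculated against vehicle-treated controls.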

Assay [3] in a line: NCI Yeast Anticancer Drug Screen. Data for the sgs1 mgt1 strain (AID 161).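 Also: 0% = growth of cultures given vehicle only.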 The settings on record: S. cerevisiae sgs1 mgt1 strain, at 50.0 µM, hits give high values. The method, boiled down: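 Read-out: growth inhibition vs vehicle controls. Cells: mutant yeast strain deficient in DNA damage repair.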
A short description of assay [4]: NCI Yeast Anticancer Drug Screen. Data for the cln2 rad14 strain (AID 165).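 Also: 0% = growth equal to vehicle treated cultures.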 The settings on record: S. cerevisiae cln2 rad14 strain, at 50.0 µM, hits give high values. The method in brief:
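The screen exposed genetically defined yeast (cln2 rad14) to test compounds and scored growth inhibition relative to vehicle-treated controls.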

Assay [5] is described as follows: NCI Yeast Anticancer Drug Screen. Data for the bub3 strain (AID 167). The settings on record: S. cerevisiae bub3 mutant strain, at 50.0 µM, hits give high values. The method in brief:
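Mutant yeast screening strain plus compound; vehicle-treated cultures serve as the 0% inhibition reference.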

Assay [6] can be described thus: NCI Yeast Anticancer Drug Screen. Data for the mlh1 rad18 strain (AID 175). The note with it: S. cerevisiae mlh1 rad18 strain growth inhibition; at 50.0 µM; hits give high values. The method, boiled down:
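Compound-treated yeast growth, normalised to vehicle controls. Strain bears defined DNA repair mutations.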

This is part of a sample that, as a whole, favours compounds with a hit. Of some 79,000 tested, about 15% had one in any assay. Values without a mark were called inactive. Active and inactive are the calls of the source. Rule as the data show it: active = growth inhibition above about 70%; inactive = the rest.

Regarding `O=C(C#Cc1ccccc1)[O][Sn]([c]1ccccc1)([c]1ccccc1)[c]1ccccc1`, the growth inhibition is 99% (active) in assay [1]; 99.2% (active) in assay [2]; 99.4% (active) in assay [3]; 99.2% (active) in assay [4]; 99.1% (active) in assay [5]; 99.2% (active) in assay [6].
Regarding `OC1(c2ccc(C3(O)C(c4ccccc4)=C(c4ccccc4)C(c4ccccc4)=C3c3ccccc3)cc2)C(c2ccccc2)=C(c2ccccc2)C(c2ccccc2)=C1c1ccccc1`, the growth inhibition was 5.6% in assay [1]; -1.75% in assay [2]; -1.7% in assay [3]; -6.6% in assay [4]; -2.15% in assay [5]; 9.85% in assay [6].
As for `CN(C)c1ccc(CC2Cc3ccccc3C2O)cc1` (stereo unspecified), the growth inhibition in assay [1] is 6.75%; in assay [2] it was -6.55%; in assay [3], 10.2%; in assay [4], -11.7%; in assay [5], 12.3%; in assay [6] it was 5.9%.
As to `NC1C2CC3CC1CC(C2)O3` (stereo unspecified), the growth inhibition is -10.8% in assay [1]; -8.1% in assay [2]; -9.4% in assay [3]; -68.5% in assay [4]; 7.45% in assay [5]; -14.3% in assay [6].
For the molecule `CNc1ccc(OC)cc1`, the growth inhibition in assay [1] is -4.9%; in assay [2] it was -0.9%; in assay [3] it was -13.4%; in assay [4] it was -1%; in assay [5], 7.35%; in assay [6] it was 3.25%.
For the molecule `O=P(O)(O)OC1OC(n2cnc3c(NCc4ccc(F)cc4)ncnc32)C(O)C1O` (stereo unspecified), the growth inhibition in assay [1] was 0.3%; in assay [2] it was 2.3%; in assay [3], -13.1%; in assay [4] it was -18.2%; in assay [5], 2%; in assay [6], -25.7%.
Consider `O=C(NNC(=O)c1ccccc1Br)c1ccccc1`, for which the growth inhibition in assay [1] was -17.6%; in assay [2] it was -45%; in assay [3] it was -5.4%; in assay [4], 3.45%; in assay [5], -21.5%; in assay [6], -23.6%.
With `CC[N+](C)(C)c1ccc(/C=C(/C#N)C(=O)OC)cc1`, the growth inhibition is 7.55% in assay [1]; 9.8% in assay [2]; 12.8% in assay [3]; 11.2% in assay [4]; -1.2% in assay [5]; -1.55% in assay [6].
For `CC1(C)OC2(C)CCC1C1C2N1C(=O)Nc1cccc(Cl)c1` (stereo unspecified), the growth inhibition was -4.05% in assay [1]; -13.8% in assay [2]; -2.25% in assay [3]; -2.45% in assay [4]; -7.9% in assay [5]; -18.5% in assay [6].
As to `CC1(C)C=C(C(Br)c2ccc(Cl)cc2)C(=O)c2ccccc21` (stereo unspecified), the growth inhibition was 96.8% (active) in assay [1]; 97.4% (active) in assay [2]; 98.2% (active) in assay [3]; 94.7% (active) in assay [4]; 88.2% (active) in assay [5]; 98.2% (active) in assay [6].
For the molecule `CCCCCCCCC(=O)OCC(=O)N(C)C`, the growth inhibition in assay [1] was 15.6%; in assay [2] it was 8.8%; in assay [3], 6.35%; in assay [4], 13.3%; in assay [5], 2.9%; in assay [6], 9.4%.
On to `Cc1cc(=O)oc2c(CNC(CC(C)C)C(=O)O)c(O)ccc12` (stereo unspecified), for which the growth inhibition in assay [1] is -51.9%; in assay [2] it was -32.3%; in assay [3], -46.6%; in assay [4], -16.4%; in assay [5] it was -24.8%; in assay [6], -63.1%.
With `CCCCCC(Oc1ccc(Cl)cc1)C(=O)OCC` (stereo unspecified), the growth inhibition was 22.8% in assay [1]; 9.1% in assay [2]; 14.9% in assay [3]; 1.45% in assay [4]; 15% in assay [5]; 17.2% in assay [6].
As to `CCOC(=O)/C(C)=C\C1C(C)=CC(=O)CC1(C)C` (stereo unspecified), the growth inhibition in assay [1] is -0.05%; in assay [2] it was -16.1%; in assay [3], -5.1%; in assay [4] it was -29%; in assay [5], 20.4%; in assay [6], -7.15%.
Turning to `NC1=NN(c2ccccc2)C(=O)C1C(=O)CCC(=O)Nc1cccc(Cl)c1` (stereo unspecified), the growth inhibition is 9.9% in assay [1]; -1.8% in assay [2]; -11.4% in assay [3]; 18.2% in assay [4]; 5.35% in assay [5]; 2.1% in assay [6].
On to `NOCc1nnc(Nc2ccccc2)s1`, for which the growth inhibition in assay [1] is 7.25%; in assay [2], 3.8%; in assay [3] it was 5.8%; in assay [4], 19.3%; in assay [5] it was -4.4%; in assay [6], 5.55%.
For `CCN(CC)CCS(=O)(=O)CCS(=O)(=O)CCN(CC)CC`, the growth inhibition is 18.5% in assay [1]; 10.9% in assay [2]; 25.2% in assay [3]; 25.2% in assay [4]; 4.4% in assay [5]; 14.2% in assay [6].
For the molecule `O=c1oc(-c2ccc(Cl)cc2Cl)nc2cc(Cl)ccc12`, the growth inhibition in assay [1] was 22.9%; in assay [2], -10.4%; in assay [3], 43.2%; in assay [4], 22.2%; in assay [5], 19.6%; in assay [6], 25.4%.
On to `CCN(CC)C(=O)C(C)n1cc(C)c(=O)[nH]c1=O` (stereo unspecified), for which the growth inhibition in assay [1] was -32.2%; in assay [2], -39.2%; in assay [3], -19.9%; in assay [4], 5.35%; in assay [5], -2.55%; in assay [6], -3.85%.
Consider `CC12CCC(O)CC1=CCC1C2CCC2(C)C1CC1=CC(C#N)C(=O)NC12O` (stereo unspecified), for which the growth inhibition in assay [1] was 3.55%; in assay [2] it was 6.85%; in assay [3] it was 1.35%; in assay [4] it was -65.4%; in assay [5] it was -0.3%; in assay [6] it was 17.2%.
On to `CCCNC(=O)c1ccccc1O`, for which the growth inhibition in assay [1] was 9.95%; in assay [2], 3.05%; in assay [3], 3.9%; in assay [4], 1.4%; in assay [5], 0.3%; in assay [6], 7.45%.
`CC(C)C1c2ccccc2C(=O)C1C(N)=O` (stereo unspecified): the growth inhibition in assay [1] was -16.9%; in assay [2] it was -11.4%; in assay [3], -12.8%; in assay [4], -22.6%; in assay [5], -4.55%; in assay [6], -10.4%.
On to `COc1cc(NC(N)=O)ccc1Nc1c2ccc(N)cc2nc2cc(N)ccc12`, for which the growth inhibition is 69.8% in assay [1]; 22.6% in assay [2]; 9.05% in assay [3]; 43% in assay [4]; -14.9% in assay [5]; 27.6% in assay [6].
With `CNc1ncnc2c(C3OC(CO)C(O)C3O)[nH]nc12` (stereo unspecified), the growth inhibition was 16% in assay [1]; 10.8% in assay [2]; 6.6% in assay [3]; 20.8% in assay [4]; -0.8% in assay [5]; 13.4% in assay [6].
For `CCCOC(=O)CCCC1=NC2=CC=CC3=NC(C)=NC(=N1)N23`, the growth inhibition was -10.3% in assay [1]; -3.4% in assay [2]; -7.45% in assay [3]; -45.1% in assay [4]; -38.1% in assay [5]; -7.45% in assay [6].
Turning to `CC(=O)Nc1ccc(/C=N/Nc2nc3ccccc3s2)cc1`, the growth inhibition in assay [1] was -10.3%; in assay [2], -11%; in assay [3] it was -5%; in assay [4] it was -50.4%; in assay [5] it was 1.9%; in assay [6] it was 31.1%.
For `O=C1c2ccccc2OCC1/C=N/O` (stereo unspecified), the growth inhibition in assay [1] is 1.9%; in assay [2], -24.1%; in assay [3], -26.4%; in assay [4], 32.2%; in assay [5], -34.1%; in assay [6], -10.8%.
As to `CCCCOCCOCCOS(=O)(=O)c1ccc(C)cc1`, the growth inhibition in assay [1] was 11.1%; in assay [2], 1.6%; in assay [3] it was 12.6%; in assay [4], 5%; in assay [5], 10.2%; in assay [6] it was 13.9%.
As for `NC(=O)N=C(NC(N)=O)NC(N)=O`, the growth inhibition in assay [1] was -17.1%; in assay [2], -21.5%; in assay [3], -10.2%; in assay [4], -18.3%; in assay [5], -6.85%; in assay [6] it was -17.1%.
Regarding `C[n+]1ccc(/C=C/c2c[nH]c3ccccc23)cc1`, the growth inhibition in assay [1] was 6.25%; in assay [2], 10.8%; in assay [3], 3.6%; in assay [4], -1.75%; in assay [5], 5.1%; in assay [6], -8.3%.
`O=C1/C(=N\N(C(=O)c2ccccc2)c2ccccc2)c2cccc3cccc1c23`: the growth inhibition in assay [1] is 11.8%; in assay [2] it was 49%; in assay [3] it was 20.4%; in assay [4], 12.2%; in assay [5], 24.9%; in assay [6], 35.9%.
With `CC(=O)Nc1ccc(S(=O)(=O)Nc2c(N)[nH]c(=S)[nH]c2=O)cc1`, the growth inhibition is 14% in assay [1]; 3.9% in assay [2]; 1.25% in assay [3]; -3.75% in assay [4]; 9.5% in assay [5]; 9.45% in assay [6].
For the molecule `CC1N(/N=C/c2ccccc2)C(c2ccccc2)C(c2ccccc2)N1/N=C/c1ccccc1` (stereo unspecified), the growth inhibition in assay [1] is 11.4%; in assay [2], 15%; in assay [3] it was 17.2%; in assay [4], 5.3%; in assay [5], 1.75%; in assay [6] it was 6.25%.
`O=c1nc(-c2ccccc2)cc(Cc2ccc3ccccc3n2)[nH]1`: the growth inhibition in assay [1] was 30.1%; in assay [2], 25.8%; in assay [3], 26.1%; in assay [4], -29.8%; in assay [5], 47%; in assay [6], 28.9%.
Consider `CC(=O)c1ccc(N2C(=O)CC(NC3CCCCC3)C2=O)cc1` (stereo unspecified), for which the growth inhibition in assay [1] was -7.4%; in assay [2] it was 7.1%; in assay [3], 9.45%; in assay [4] it was -2.15%; in assay [5], 1.65%; in assay [6], -17.4%.
In the case of `CCOC(=O)OC1CC2CC(OC(=O)OCC)c3cccc(Br)c3C2c2ccccc21` (stereo unspecified), the growth inhibition in assay [1] is 25.1%; in assay [2], 12.9%; in assay [3] it was 18.8%; in assay [4], 0.05%; in assay [5] it was -5.3%; in assay [6] it was 33.7%.
